# Source: PubChem BioAssay AID2284071 (EPA ToxCast)
# Inconclusive results are not listed. Activity calls are given as the source filed them. Rule for the calls: active = hit-call score of the fitted dose curve at least 0.9, where 1 is the maximum; inactive = score below 0.9.
# Biological target: Tyrosine-protein kinase ABL1 (Homo sapiens) (UniProt P00519)
# Experiment: ERF_FR_ENZ_hABL1: Eurofins (ERF) Enzymatic Radiometric [Km ATP] KinaseProfiler LeadHunter Assay for human ABL1 Tyrosine Kinase
# Description: ERF_FR_ENZ_hABL1 is a biochemical, single-readout assay that uses extracted gene-proteins in a cell-free assay. Measurements were taken 0.5 hour after chemical dosing in a 96-well plate. See Abl Human TK Kinase Enzymatic LANCE Assay [Km ATP], Cerep.ERF_FR_ENZ_hABL1 is an assay component calculated from the ERF_FR_ENZ_hABL1 assay. It is designed to measure enzyme activity using a type of enzyme reporter as detected by fluorescence intensity with LANCE technology.Data from the assay component ERF_FR_ENZ_hABL1 was analyzed at the assay endpoint, ERF_FR_ENZ_hABL1, in the positive analysis fitting direction relative to DMSO as the negative control and baseline of activity. Using a type of enzyme reporter, loss-of-signal activity can be used to understand changes in enzymatic activity as they relate to gene ABL1. To generalize the intended target to other relatable targets, this assay endpoint is annotated to the kinase intended target family, where the subfamily is serine/threonine kinase.
# ABL (h) is incubated with 8 mM MOPS pH 7.0, 0.2 mM EDTA, 50 uM […], 10 mM Mg Acetate and [g- 33P]- ATP (specific activity and concentration as required). The reaction is initiated by the addition of the Mg/ATP mix. After incubation for 40 minutes at room temperature, the reaction is stopped by the addition of phosphoric acid to a concentration of 0.5%. An aliquot of the reaction is then spotted onto a filter and washed four times for 4 minutes in 0.425% phosphoric acid and once in methanol prior to drying and scintillation counting. Compound should be supplied in 100%DMSO .We require a stock solution at a concentration of at least 50x higher than the Final Assay Concentration of your cpd. A 10mM stock is also acceptable. When ordering fewer than 60 kinase assays,we need 120uL of 50x concentrated stock. For more than 60 assays, we need 420uL of 50xcc stock. Please apply the conversion if you provide 10mM stock solution or compounds in powder form (pre-weighed is required) From 50 cpds supplied as solids, the TAT will be extended.
# Sequence of Tyrosine-protein kinase ABL1 (Homo sapiens) (P00519 whole entry, looked up): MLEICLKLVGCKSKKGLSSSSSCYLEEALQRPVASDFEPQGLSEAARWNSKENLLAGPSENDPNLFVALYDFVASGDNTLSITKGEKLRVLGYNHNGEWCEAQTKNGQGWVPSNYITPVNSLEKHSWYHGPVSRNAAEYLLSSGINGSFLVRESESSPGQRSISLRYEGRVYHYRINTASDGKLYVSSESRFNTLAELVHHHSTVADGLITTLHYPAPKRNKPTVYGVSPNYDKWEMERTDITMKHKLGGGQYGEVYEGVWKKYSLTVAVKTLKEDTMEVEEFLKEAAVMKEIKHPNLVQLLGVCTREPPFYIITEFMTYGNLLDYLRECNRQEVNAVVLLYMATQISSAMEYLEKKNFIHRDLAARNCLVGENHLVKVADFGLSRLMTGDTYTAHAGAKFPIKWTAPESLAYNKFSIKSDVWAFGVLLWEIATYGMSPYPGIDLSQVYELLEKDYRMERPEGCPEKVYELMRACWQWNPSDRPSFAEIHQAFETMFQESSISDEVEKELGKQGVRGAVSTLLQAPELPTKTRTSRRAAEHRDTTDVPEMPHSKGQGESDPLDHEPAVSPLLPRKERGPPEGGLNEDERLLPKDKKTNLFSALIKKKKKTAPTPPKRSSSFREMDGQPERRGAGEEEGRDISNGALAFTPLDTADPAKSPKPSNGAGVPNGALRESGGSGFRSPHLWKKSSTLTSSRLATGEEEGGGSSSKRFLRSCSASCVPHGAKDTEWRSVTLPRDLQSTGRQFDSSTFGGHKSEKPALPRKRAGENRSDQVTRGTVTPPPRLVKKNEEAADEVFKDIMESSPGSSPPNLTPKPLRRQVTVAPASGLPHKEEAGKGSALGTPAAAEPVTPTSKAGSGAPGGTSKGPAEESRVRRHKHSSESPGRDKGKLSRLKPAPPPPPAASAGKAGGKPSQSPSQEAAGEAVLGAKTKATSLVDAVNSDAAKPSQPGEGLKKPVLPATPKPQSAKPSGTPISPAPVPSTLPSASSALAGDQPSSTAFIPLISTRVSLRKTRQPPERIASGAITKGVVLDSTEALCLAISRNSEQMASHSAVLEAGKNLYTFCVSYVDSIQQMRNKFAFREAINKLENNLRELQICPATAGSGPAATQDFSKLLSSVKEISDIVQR
Structure (SMILES),outcome,AC50
COc1cc(CCC(=O)CC(=O)CCc2ccc(O)c(OC)c2)ccc1O,inactive,
COc1cc(/C=C/C(=O)CC(=O)/C=C/c2ccc(O)c(OC)c2)ccc1O,,1.37 µM (active)
O=C(/C=C/c1ccc(O)cc1)CC(=O)/C=C/c1ccc(O)cc1,,0.843 µM (active)
